This note sets out measurements from PubChem BioAssay (Tox21).

Test [1] in a line: qHTS assay to identify small molecule antagonists of the thyroid receptor (TR) signaling pathway - cell viability counter screen (AID 743064). Also: nearly all actives have a fitted effect of over 50% in size. Also: potency is read from the fitted curve at half-maximal effect. Put shortly:
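Counter screen for cytotoxicity: compound plus T3 (1 nM final) on GH3.TRE-Luc cells, 23.5 h at 37 °C, then fluorescence viability readout with CellTiter-Fluor.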

Test [2] can be described thus: qHTS assay to identify small molecule antagonists of the thyroid receptor (TR) signaling pathway (AID 743065). Also: nearly all actives have a fitted effect of over 55% in size. Also: potency is read from the fitted curve at half-maximal effect. As to activity, negative = inhibition: series mostly up to about 70 µM. Put shortly:
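Antagonism measured as loss of luciferase signal in GH3 cells stably carrying a TRE-luciferase reporter, co-treated with compound and T3 (1 nM final) for 23.5 h at 37 C. Viability was read in the same well by CellTiter-Fluor.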

Test [3] has as its system thyroid hormone receptor (rat, GH3 cells). The test can be described thus: qHTS assay to identify small molecule agonists of the thyroid receptor (TR) signaling pathway (AID 743066; calls by dose curve).
A short description of test [4]: qHTS assay to identify small molecule antagonists of the estrogen receptor alpha (ER-alpha) signaling pathway - cell viability counter screen (AID 743074; calls by dose curve;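 also: HEK293 cells carrying ER-alpha-UAS-bla reporter stimulated with 17beta-estradiol; nearly all actives have a fitted effect of over 45% in size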). For orientation: qHTS replaces the single test concentration by a dilution series.
The nature of test [5]: qHTS assay to identify small molecule antagonists of the estrogen receptor alpha (ER-alpha) signaling pathway using the BG1 cell line - cell viability counter screen (AID 743081).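 Also: compound given together with 17beta-estradiol as the ER stimulus; series mostly up to about 70 µM; nearly all actives have a fitted effect of over 45% in size.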
Test [6] concerns the target Aromatase (Homo sapiens) (UniProt P11511). As to the kind of experiment: qHTS assay to identify aromatase inhibitors (AID 743083). Also: series mostly up to about 70 µM; nearly all actives have a fitted effect of over 55% in size.
Test [7] deals with Estrogen receptor (Homo sapiens) (UniProt P03372). As to the kind of experiment: qHTS assay to identify small molecule antagonists of the estrogen receptor alpha (ER-alpha) signaling pathway (AID 743069; active = well fitted curve in the direction sought with a large enough effect in the signal ratio in the repeat runs, not every such curve was filed as active; the % refers to the signal ratio). The procedure, abridged: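 Antagonist mode: compounds in DMSO were co-added with 17beta-estradiol to ER-alpha-bla HEK293 cells (2% charcoal-stripped serum) and left 18 h at 37C. Reporter inhibition was measured as FRET fluorescence after 2 h LiveBLAzer substrate at room temperature.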

For test [8] the target is unchanged. As to the kind of experiment: qHTS assay to identify small molecule agonists of the estrogen receptor alpha (ER-alpha) signaling pathway (AID 743075; calls by dose curve;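 also: HEK293 GripTite cells with ER-alpha and UAS-driven beta-lactamase reporter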).
For test [9] the target is unchanged. As to the kind of experiment: qHTS assay to identify small molecule agonists of the estrogen receptor alpha (ER-alpha) signaling pathway using the BG1 cell line (AID 743079). Also: nearly all actives have a fitted effect of over 20% in size. Also: potency is read from the fitted curve at half-maximal effect.
The nature of test [10]: qHTS assay to identify small molecule antagonists of the estrogen receptor alpha (ER-alpha) signaling pathway using the BG1 cell line (AID 743080; calls by dose curve;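 also: BG1 cells stimulated with 17beta-estradiol alongside compound; series mostly up to about 70 µM; nearly all actives have a fitted effect of over 25% in size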). Put shortly: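 BG1-Luc-4E2 cells (endogenous full-length ER-alpha, stable 4×ERE-luciferase) were starved 5 days in phenol-red-free medium with 10% charcoal-stripped FBS, plated 24 h, then given compound plus 17beta-estradiol for 21.5 h at 37 C; ONE-Glo luminescence read after 30 min.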

Inconclusive results are not listed. Unmarked numbers belong to inactive results. Calls of active or inactive are those of the source. Unless noted, calls follow the shape of the dose curve; as a rule, active = well fitted curve in the direction sought with a large enough effect in the repeat runs; inconclusive = weak or mixed curves; inactive = no such curve, though single readings can be large; an effect the other way counts as inactive or inconclusive.
% is scaled to controls: 0 for no effect and ±100 for the full control effect.

Chain of Estrogen receptor (Homo sapiens) (P03372 whole entry, looked up): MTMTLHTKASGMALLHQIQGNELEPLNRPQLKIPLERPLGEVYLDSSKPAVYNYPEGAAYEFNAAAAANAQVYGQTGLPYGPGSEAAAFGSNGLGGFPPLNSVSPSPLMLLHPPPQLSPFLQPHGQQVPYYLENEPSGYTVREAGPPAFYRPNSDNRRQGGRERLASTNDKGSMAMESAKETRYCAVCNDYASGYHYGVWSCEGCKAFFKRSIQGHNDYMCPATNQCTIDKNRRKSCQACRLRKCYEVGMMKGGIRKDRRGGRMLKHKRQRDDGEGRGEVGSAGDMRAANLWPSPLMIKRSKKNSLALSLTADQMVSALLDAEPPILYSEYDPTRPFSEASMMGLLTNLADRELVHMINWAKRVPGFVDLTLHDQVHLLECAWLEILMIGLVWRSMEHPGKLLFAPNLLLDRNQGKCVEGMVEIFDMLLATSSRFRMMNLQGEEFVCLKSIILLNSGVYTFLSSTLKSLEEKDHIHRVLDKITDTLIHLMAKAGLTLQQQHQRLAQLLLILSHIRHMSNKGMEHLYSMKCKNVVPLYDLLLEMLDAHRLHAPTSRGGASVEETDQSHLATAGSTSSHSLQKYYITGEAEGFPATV
Chain of Aromatase (Homo sapiens) (P11511 whole entry, looked up): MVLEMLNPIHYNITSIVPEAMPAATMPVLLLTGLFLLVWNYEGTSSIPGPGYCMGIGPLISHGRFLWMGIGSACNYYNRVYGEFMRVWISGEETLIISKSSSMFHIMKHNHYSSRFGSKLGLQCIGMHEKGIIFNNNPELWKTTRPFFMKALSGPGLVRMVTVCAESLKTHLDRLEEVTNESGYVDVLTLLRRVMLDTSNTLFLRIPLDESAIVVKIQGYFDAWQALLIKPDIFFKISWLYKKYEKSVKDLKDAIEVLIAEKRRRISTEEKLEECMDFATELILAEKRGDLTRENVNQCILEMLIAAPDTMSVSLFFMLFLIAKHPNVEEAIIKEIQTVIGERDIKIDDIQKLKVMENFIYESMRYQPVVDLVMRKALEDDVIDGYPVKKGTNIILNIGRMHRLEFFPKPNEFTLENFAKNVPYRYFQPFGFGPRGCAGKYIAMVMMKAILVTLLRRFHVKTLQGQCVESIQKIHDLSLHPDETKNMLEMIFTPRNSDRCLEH

`CCCN(CCC)C(=O)C(CCC(=O)O)NC(=O)c1ccccc1` (centres undefined): the Potency entry in [1], in test [2], in test [4], in test [5] and in test [6] was “inactive” each time. The compound was classed as inactive in [3].

For the compound `CN(C)Cc1ccccc1`, the Potency entry in [1], in [2], in test [4], in test [5] and in test [6] was “inactive” in each case. Further, the compound was classed as inactive in test [3].

In the case of `CCN1CC(CCN2CCOCC2)C(c2ccccc2)(c2ccccc2)C1=O` (centres undefined), the Potency result in test [1], in test [2], in test [4], in test [5] and in [6] was “inactive” throughout. Further, the compound was called inactive in [3].

On to `CCCOCCC`, for which the Potency entry in [1], in [7], in test [4], in test [9], in test [5] and in test [6] was “inactive” each time. The outcome in test [8] and in [10] was inactive.

Consider `O=c1oc2c(O)c(O)cc3c(=O)oc4c(O)c(O)cc1c4c23`, for which the Potency result in [1], in test [7], in [4], in [9], in test [5] and in test [6] was “inactive” throughout. Further, the outcome in test [3], in test [8] and in test [10] was inactive.

For the compound `COc1cc(N)c(Cl)cc1C(=O)NC1CCN(Cc2ccccc2)CC1`, the Potency result in [1], in [7], in [4], in [9] and in test [5] was “inactive” each time. Also, the call in test [8] and in [10] was inactive.

For the compound `CCOC(=O)COc1ccc2c(c1)CC(NCC(O)c1cccc(Cl)c1)CC2` (centres undefined), the Potency in test [1] is 27.5 µM (active); in [2], 48.9 µM (active). The Potency result in test [7], in test [9] and in test [5] was “inactive” each time. In addition, the call in [8] was inactive.

In the case of `OCc1c2ccccc2cc2ccccc12`, the Potency entry in [1], in test [4], in [5] and in [6] was “inactive” throughout. For the same compound, the compound was called inactive in [8]. The Potency in test [9] is 54.6 µM (active).

In the case of `O=[N+]([O-])c1nccn1CO[C@@H](CO)[C@H](O)CO`, the Potency entry in [1], in test [2], in [5] and in [6] was “inactive” throughout. In test [3], the result was inactive.

As for `CCCCc1ccc2nc(NC(=O)OC)[nH]c2c1`, the Potency in [1] is 0.114 µM (active); in test [9], 2.27 µM (active). In addition, the Potency entry in test [7], in test [5] and in test [6] was “inactive” in each case.

For `O=C(O)[C@@H]1CSCN1`, the Potency result in [1], in [2], in test [4] and in test [6] was “inactive” in each case. The call in [3] was inactive.

For the compound `NC(Cc1ccc(F)cc1)C(=O)O` (centres undefined), the Potency in test [1] was 2.64 µM (active). Besides, the activation in test [3] is -5.43% [at 8.08 µM]. In test [4], the activity, negative = cytotoxicity is -20% [at 6.72 µM]. Moreover, the activity change, negative = cytotoxicity in test [5] is -2.97% [at 8.47 µM]. Also, the activity, negative = inhibition in test [6] was -6.6% [at 8.47 µM].

For `O=C(O)c1ccccc1Nc1cc(Cl)ccc1C(=O)O`, the Potency entry in [1], in test [2], in test [9], in test [5] and in [6] was “inactive” each time. For the same compound, the call in test [3], in test [8] and in test [10] was inactive.

As to `CCCCCOc1ccc(C2SC(=O)NC2=O)cc1OCC` (centres undefined), the Potency result in [1], in [7], in [4], in test [9] and in [5] was “inactive” each time. Further, in test [2], the Potency is 2.37 µM (active). Also, the result in test [8] and in test [10] was inactive.

On to `CCCCCCOc1ccc(N)cc1`, for which the Potency entry in [1] and in test [5] was “inactive” each time. For the same compound, the compound was called inactive in test [3] and in test [8]. Besides, in [9], the Potency was 9.69 µM (active).

On to `CCOC(=O)CS`, for which the Potency result in [1], in test [4], in test [5] and in [6] was “inactive” in each case. Further, the outcome in test [3] was inactive.

For the compound `O=C1CCC(C2CCCCC2)CC1`, the Potency result in test [1], in test [5] and in test [6] was “inactive” throughout. The result in test [3] was inactive.
